{"source": "the supplement of paper PMC10981050", "assay_in_all_cases": "cell viability relative to vehicle control; higher = less cytotoxic", "conditions_in_all_cases": "10 µM", "key": {"K562": {"tested_on": "K562", "summary_of_the_method": "(§1)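 CRISPR-edited mutant clones and isogenic wild-type clones from four leukaemia lines were screened against Selleck bioactive, kinase and epigenetic probe libraries, with identity-inconsistent compounds excluded. Each compound was acoustically dispensed at a single 10 µM dose into 384-well plates holding 2000 cells in 50 µL medium per well. After 48 h the supernatant was removed and CellTiter-Glo luminescence was read. Viability was expressed as percent of the on-plate vehicle control and analysed in Genedata Screener.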"}, "MARIMO": {"tested_on": "MARIMO", "summary_of_the_method": "as §1"}, "MOLM14": {"tested_on": "MOLM14", "summary_of_the_method": "as §1"}, "OCI-AML2": {"tested_on": "OCI-AML2", "summary_of_the_method": "as §1"}}, "note": "“And” between values parts separate entries of the source, which are not always exact repeats. Equal values may be shown once. Where a name gives a salt, the structure may show the parent alone.", "data": [{"smiles": "CC[C@H]1CN2CC[C@]3(C(=O)Nc4ccccc43)[C@@H]2C[C@@H]1/C(=C\\OC)C(=O)OC", "note": "[Rhynchophylline]", "values": [{"measurement": "cell viability", "setting": "K562; SRSF2 genotype: SRSF2 P95H/wt", "result": "93.2% and 97.5%"}, {"measurement": "cell viability", "setting": "K562; SRSF2 genotype: SRSF2 wt/wt", "result": 89.5, "unit": "%"}, {"measurement": "cell viability", "setting": "MARIMO; SRSF2 genotype: SRSF2 P95H/wt", "result": 80.4, "unit": "%"}, {"measurement": "cell viability", "setting": "MARIMO; SRSF2 genotype: SRSF2 wt/wt", "result": 77.7, "unit": "%"}, {"measurement": "cell viability", "setting": "MOLM14; SRSF2 genotype: SRSF2 P95H/wt", "result": 88.9, "unit": "%"}, {"measurement": "cell viability", "setting": "MOLM14; SRSF2 genotype: SRSF2 wt/wt", "result": 88.3, "unit": "%"}, {"measurement": "cell viability", "setting": "OCI-AML2; SRSF2 genotype: P95H/wt", "result": 86.7, "unit": "%"}, {"measurement": "cell viability", "setting": "OCI-AML2; SRSF2 genotype: wt/wt", "result": 88.5, "unit": "%"}]}, {"smiles": "O=C(O)CCCCCCCCCO", "note": "[10-Hydroxydecanoic acid]", "values": [{"measurement": "cell viability", "setting": "K562; SRSF2 genotype: SRSF2 P95H/wt", "result": "99.2% and 97.8%"}, {"measurement": "cell viability", "setting": "K562; SRSF2 genotype: SRSF2 wt/wt", "result": 100, "unit": "%"}, {"measurement": "cell viability", "setting": "MARIMO; SRSF2 genotype: SRSF2 P95H/wt", "result": 97.8, "unit": "%"}, {"measurement": "cell viability", "setting": "MARIMO; SRSF2 genotype: SRSF2 wt/wt", "result": 101, "unit": "%"}, {"measurement": "cell viability", "setting": "MOLM14; SRSF2 genotype: SRSF2 P95H/wt", "result": 97.9, "unit": "%"}, {"measurement": "cell viability", "setting": "MOLM14; SRSF2 genotype: SRSF2 wt/wt", "result": 99.3, "unit": "%"}, {"measurement": "cell viability", "setting": "OCI-AML2; SRSF2 genotype: P95H/wt", "result": 99.4, "unit": "%"}, {"measurement": "cell viability", "setting": "OCI-AML2; SRSF2 genotype: wt/wt", "result": 92.7, "unit": "%"}]}, {"smiles": "O=P1(N(CCCl)CCCl)NCCCO1", "note": "(stereo not given) [Cyclophosphamide monohydrate]", "values": [{"measurement": "cell viability", "setting": "K562; SRSF2 genotype: SRSF2 P95H/wt", "result": "105% and 103%"}, {"measurement": "cell viability", "setting": "K562; SRSF2 genotype: SRSF2 wt/wt", "result": 108, "unit": "%"}, {"measurement": "cell viability", "setting": "MARIMO; SRSF2 genotype: SRSF2 P95H/wt", "result": 94.6, "unit": "%"}, {"measurement": "cell viability", "setting": "MARIMO; SRSF2 genotype: SRSF2 wt/wt", "result": 106, "unit": "%"}, {"measurement": "cell viability", "setting": "MOLM14; SRSF2 genotype: SRSF2 P95H/wt", "result": 99.2, "unit": "%"}, {"measurement": "cell viability", "setting": "MOLM14; SRSF2 genotype: SRSF2 wt/wt", "result": 102, "unit": "%"}, {"measurement": "cell viability", "setting": "OCI-AML2; SRSF2 genotype: P95H/wt", "result": 100, "unit": "%"}, {"measurement": "cell viability", "setting": "OCI-AML2; SRSF2 genotype: wt/wt", "result": 106, "unit": "%"}]}, {"smiles": "COC(=O)c1ccccc1C(=O)OC", "note": "[Dimethyl phthalate]", "values": [{"measurement": "cell viability", "setting": "K562; SRSF2 genotype: SRSF2 P95H/wt", "result": "86.9% and 85.8%"}, {"measurement": "cell viability", "setting": "K562; SRSF2 genotype: SRSF2 wt/wt", "result": 84, "unit": "%"}, {"measurement": "cell viability", "setting": "MARIMO; SRSF2 genotype: SRSF2 P95H/wt", "result": 85.6, "unit": "%"}, {"measurement": "cell viability", "setting": "MARIMO; SRSF2 genotype: SRSF2 wt/wt", "result": 93.4, "unit": "%"}, {"measurement": "cell viability", "setting": "MOLM14; SRSF2 genotype: SRSF2 P95H/wt", "result": 87.5, "unit": "%"}, {"measurement": "cell viability", "setting": "MOLM14; SRSF2 genotype: SRSF2 wt/wt", "result": 85.8, "unit": "%"}, {"measurement": "cell viability", "setting": "OCI-AML2; SRSF2 genotype: P95H/wt", "result": 89.5, "unit": "%"}, {"measurement": "cell viability", "setting": "OCI-AML2; SRSF2 genotype: wt/wt", "result": 80.7, "unit": "%"}]}, {"smiles": "O=c1[nH]c2ccccc2n1CCCN1CCC(n2c(=O)[nH]c3cc(Cl)ccc32)CC1", "note": "[Domperidone (Motilium)]", "values": [{"measurement": "cell viability", "setting": "K562; SRSF2 genotype: SRSF2 P95H/wt", "result": "78.9% and 85.9%"}, {"measurement": "cell viability", "setting": "K562; SRSF2 genotype: SRSF2 wt/wt", "result": 79.7, "unit": "%"}, {"measurement": "cell viability", "setting": "MARIMO; SRSF2 genotype: SRSF2 P95H/wt", "result": 77.9, "unit": "%"}, {"measurement": "cell viability", "setting": "MARIMO; SRSF2 genotype: SRSF2 wt/wt", "result": 87.4, "unit": "%"}, {"measurement": "cell viability", "setting": "MOLM14; SRSF2 genotype: SRSF2 P95H/wt", "result": 92.4, "unit": "%"}, {"measurement": "cell viability", "setting": "MOLM14; SRSF2 genotype: SRSF2 wt/wt", "result": 91.8, "unit": "%"}, {"measurement": "cell viability", "setting": "OCI-AML2; SRSF2 genotype: P95H/wt", "result": 78.8, "unit": "%"}, {"measurement": "cell viability", "setting": "OCI-AML2; SRSF2 genotype: wt/wt", "result": 85.7, "unit": "%"}]}, {"smiles": "Cc1c([C@H](C)[C@@H]2NC[C@@H](C)C[C@H]2O)ccc2c1C[C@H]1[C@H]2CC=C2C[C@@H](O)CC[C@@]21C", "note": "[Veratramine]", "values": [{"measurement": "cell viability", "setting": "K562; SRSF2 genotype: SRSF2 P95H/wt", "result": "73.9% and 73%"}, {"measurement": "cell viability", "setting": "K562; SRSF2 genotype: SRSF2 wt/wt", "result": 75, "unit": "%"}, {"measurement": "cell viability", "setting": "MARIMO; SRSF2 genotype: SRSF2 P95H/wt", "result": 64.7, "unit": "%"}, {"measurement": "cell viability", "setting": "MARIMO; SRSF2 genotype: SRSF2 wt/wt", "result": 64.5, "unit": "%"}, {"measurement": "cell viability", "setting": "MOLM14; SRSF2 genotype: SRSF2 P95H/wt", "result": 81.1, "unit": "%"}, {"measurement": "cell viability", "setting": "MOLM14; SRSF2 genotype: SRSF2 wt/wt", "result": 89.6, "unit": "%"}, {"measurement": "cell viability", "setting": "OCI-AML2; SRSF2 genotype: P95H/wt", "result": 47.1, "unit": "%"}, {"measurement": "cell viability", "setting": "OCI-AML2; SRSF2 genotype: wt/wt", "result": 62.9, "unit": "%"}]}, {"smiles": "COC1CC(OC2CCC3(C)C4CCC5(C)C(C6=CC(=O)OC6)CCC5(O)C4CCC3(O)C2)OC(C)C1OC1OC(CO)C(O)C(O)C1O", "note": "(stereo not given) [Periplocin]", "values": [{"measurement": "cell viability", "setting": "K562; SRSF2 genotype: SRSF2 P95H/wt", "result": "8.96% and 10.7%"}, {"measurement": "cell viability", "setting": "K562; SRSF2 genotype: SRSF2 wt/wt", "result": 11.7, "unit": "%"}, {"measurement": "cell viability", "setting": "MARIMO; SRSF2 genotype: SRSF2 P95H/wt", "result": 11.5, "unit": "%"}, {"measurement": "cell viability", "setting": "MARIMO; SRSF2 genotype: SRSF2 wt/wt", "result": 4.97, "unit": "%"}, {"measurement": "cell viability", "setting": "MOLM14; SRSF2 genotype: SRSF2 P95H/wt", "result": 3.28, "unit": "%"}, {"measurement": "cell viability", "setting": "MOLM14; SRSF2 genotype: SRSF2 wt/wt", "result": 0.9, "unit": "%"}, {"measurement": "cell viability", "setting": "OCI-AML2; SRSF2 genotype: P95H/wt", "result": 1.16, "unit": "%"}, {"measurement": "cell viability", "setting": "OCI-AML2; SRSF2 genotype: wt/wt", "result": 4.41, "unit": "%"}]}, {"smiles": "CC(C)=CCC[C@]1(C)C=Cc2c(O)c3c(c(CC=C(C)C)c2O1)O[C@]12C(=C[C@@H]4C[C@H]1C(C)(C)O[C@@]2(C/C=C(/C)C(=O)O)C4=O)C3=O", "note": "[Gambogic Acid]", "values": [{"measurement": "cell viability", "setting": "K562; SRSF2 genotype: SRSF2 P95H/wt", "result": "1.29% and 0.59%"}, {"measurement": "cell viability", "setting": "K562; SRSF2 genotype: SRSF2 wt/wt", "result": 0.98, "unit": "%"}, {"measurement": "cell viability", "setting": "MARIMO; SRSF2 genotype: SRSF2 P95H/wt", "result": 0.39, "unit": "%"}, {"measurement": "cell viability", "setting": "MARIMO; SRSF2 genotype: SRSF2 wt/wt", "result": 0.5, "unit": "%"}, {"measurement": "cell viability", "setting": "MOLM14; SRSF2 genotype: SRSF2 P95H/wt", "result": 0.42, "unit": "%"}, {"measurement": "cell viability", "setting": "MOLM14; SRSF2 genotype: SRSF2 wt/wt", "result": 0.51, "unit": "%"}, {"measurement": "cell viability", "setting": "OCI-AML2; SRSF2 genotype: P95H/wt", "result": 0.38, "unit": "%"}, {"measurement": "cell viability", "setting": "OCI-AML2; SRSF2 genotype: wt/wt", "result": 0.45, "unit": "%"}]}, {"smiles": "ClCCN(Cc1ccccc1)Cc1ccccc1", "note": "[Dibenamine Hydrochloride]", "values": [{"measurement": "cell viability", "setting": "K562; SRSF2 genotype: SRSF2 P95H/wt", "result": "103% and 95.7%"}, {"measurement": "cell viability", "setting": "K562; SRSF2 genotype: SRSF2 wt/wt", "result": 91.5, "unit": "%"}, {"measurement": "cell viability", "setting": "MARIMO; SRSF2 genotype: SRSF2 P95H/wt", "result": 94.9, "unit": "%"}, {"measurement": "cell viability", "setting": "MARIMO; SRSF2 genotype: SRSF2 wt/wt", "result": 104, "unit": "%"}, {"measurement": "cell viability", "setting": "MOLM14; SRSF2 genotype: SRSF2 P95H/wt", "result": 94.8, "unit": "%"}, {"measurement": "cell viability", "setting": "MOLM14; SRSF2 genotype: SRSF2 wt/wt", "result": 103, "unit": "%"}, {"measurement": "cell viability", "setting": "OCI-AML2; SRSF2 genotype: P95H/wt", "result": 83.5, "unit": "%"}, {"measurement": "cell viability", "setting": "OCI-AML2; SRSF2 genotype: wt/wt", "result": 89.3, "unit": "%"}]}, {"smiles": "N#CC(C#N)=Cc1ccc(O)c(O)c1", "note": "[AG 18 (Tyrphostin 23)]", "values": [{"measurement": "cell viability", "setting": "K562; SRSF2 genotype: SRSF2 P95H/wt", "result": "86.3% and 84.4%"}, {"measurement": "cell viability", "setting": "K562; SRSF2 genotype: SRSF2 wt/wt", "result": 80.7, "unit": "%"}, {"measurement": "cell viability", "setting": "MARIMO; SRSF2 genotype: SRSF2 P95H/wt", "result": 78.4, "unit": "%"}, {"measurement": "cell viability", "setting": "MARIMO; SRSF2 genotype: SRSF2 wt/wt", "result": 79.8, "unit": "%"}, {"measurement": "cell viability", "setting": "MOLM14; SRSF2 genotype: SRSF2 P95H/wt", "result": 81.5, "unit": "%"}, {"measurement": "cell viability", "setting": "MOLM14; SRSF2 genotype: SRSF2 wt/wt", "result": 86.5, "unit": "%"}, {"measurement": "cell viability", "setting": "OCI-AML2; SRSF2 genotype: P95H/wt", "result": 78.8, "unit": "%"}, {"measurement": "cell viability", "setting": "OCI-AML2; SRSF2 genotype: wt/wt", "result": 82, "unit": "%"}]}]}
